Out of some 52,000 compounds screened, about 1,700 (3.3%) were called active. The sample holds actives, similar compounds and a random draw of the others, so the mix is not that of the screen. A number with no mark means an inactive call. Rule as the data show it: active = survival mostly below about 52% (no sharp cut-off); inactive = mostly above about 56%.
The compounds below were run on Wild type (assay: growth inhibition of S. aureus wild type versus tarO mutant, primary screen, teichoic acid synthesis inhibitors, RN4220, OD600 (AID 463173)). Conditions: S. aureus RN4220 wild type/DeltatarO growth, OD600, 18 h, stronger effect = lower value, screened at 18.75 µg/mL (by protocol).

Row | SMILES | survival
1 | COC(=O)c1ccccc1NC(=O)C1=C(C)C(=O)OC12CCC(C)CC2 (stereo not given) | -6% (active)
2 | O=S(=O)(c1ccc(Cl)cc1)c1nc(-c2ccccc2Br)oc1NCc1ccccc1 | 96%
3 | Cc1c(Cl)cccc1NC(=O)C(CCS(C)(=O)=O)N1Cc2ccccc2C1=O (stereo not given) | 74%
4 | Cc1ccc(CNC(=O)CN2C(=O)C3CCCCN3c3ccc(C(=O)N4CCCC4)cc32)cc1 (stereo not given) | 81%
5 | COc1ccc(OC)c(NC(=O)CSc2nc3ccccc3nc2N2CCCCC2)c1 | -10% (active)
6 | COc1ccc(Nc2cc(C(=O)NCc3ccccc3)c3ccccc3n2)cc1 | 112%
7 | Cc1ccc(C)c(NC(=O)CCOc2ccccc2)c1 | 94%
8 | CCc1ccc(NC(=O)C(=O)NCC(c2cccnc2)N2CCN(C)CC2)cc1 (stereo not given) | 111%
9 | COc1ccc(NC(=O)C(C)Sc2cc(-c3ccccc3)nc(C)n2)cc1Cl (stereo not given) | 81%
10 | COC(=O)c1c(NC(=O)CCCOc2cccc(C)c2)sc2c1CCC2 | 12% (active)
11 | CCOC(=O)c1cc(S(=O)(=O)Nc2cc(C)c(Cl)cc2OC)[nH]n1 | 98%
12 | COc1ccc(OC)c(-c2nc3c(C#N)c[nH]n3c2NC2CCCCC2)c1 | 102%
13 | CCCNC(=O)Cn1nc(-c2ccc(C)cc2)c2cnc3ccc(CC)cc3c21 | 10% (active)
14 | Cc1ccc2oc(=O)n(CCCOc3ccccc3Cl)c2c1 | -10% (active)
15 | Cc1cc(-c2nc3ncccc3o2)ccc1NC(=O)COc1ccc(C(C)(C)C)cc1 | 26% (active)
16 | O=C(COc1ccccc1)Nc1ccc(C(=O)OCc2cc(=O)n3nc(C4CC4)sc3n2)cc1 | 64%
17 | COCCCNC(=O)CSc1nc2cc3c(cc2c(=O)n1CCCC(=O)NCc1ccc(OC)cc1)OCO3 | 70%
18 | C=Cc1ccc(Cn2c(=O)cc(C)c3c(C)nn(-c4ccccc4)c32)cc1 | -1% (active)
19 | CCOC(=O)C1CCCN(c2c(C(=O)c3ccc(OCC)cc3)cnc3ccccc23)C1 (stereo not given) | 0% (active)
20 | CCOc1cc(-c2nc(-c3ccc(-c4ccc(C)cc4)nc3OC)no2)cc(OCC)c1OCC | 56%
21 | Cc1ccc(C)c(CSc2nnc3[nH]c(=O)cc(-c4ccccc4)n23)c1 | 86%
22 | CSc1ncc(C(=O)NCc2cccc(F)c2)c(-c2ccccc2)n1 | 82%
23 | COc1cccc(C(=O)N2c3cc(C)ccc3C(C)(c3ccccc3)CC2(C)C)c1 (stereo not given) | 1% (active)
24 | Cc1ccccc1SCC(=O)O | 106%

Row | SMILES | survival
25 | Cc1ccc(C(=O)Nc2cccc(C(=O)OCc3cc(=O)n4nc(C5CC5)sc4n3)c2)cc1 | 55%
26 | Cc1ccc(Cl)cc1N1CCN(C(=O)C2CCCN(Cc3nc(-c4cccc(Cl)c4)oc3C)C2)CC1 (stereo not given) | 84%
27 | COc1ccccc1N1CCN(CC(O)COc2ccc(Cl)c(C)c2)CC1 (stereo not given) | 66%
28 | CCOC(=O)c1cc(C)n(CC2CCC(C(=O)Nc3cccc(C(C)=O)c3)CC2)c1C (stereo not given) | 79%
29 | CCOC(=O)c1c(C)oc2nc(C)nc(N3CCN(c4ccc(OC)cc4)CC3)c12 | 68%
30 | CCCCOc1ccc(Cn2c(=O)oc3ccc(C)cc32)cc1OC | 49%
31 | O=C(CSc1nc(-c2ccccc2)cc(=O)[nH]1)c1ccccc1 | 119%
32 | CCOc1ccc(C(CC(=O)Nc2cc(C)c(Cl)cc2OC)N2Cc3ccccc3C2=O)cc1OC (stereo not given) | 65%
33 | COc1ccc(N2CCN(S(=O)(=O)c3ccc(-c4ccno4)cc3OC)CC2)cc1 | 1% (active)
34 | CCc1ccc(Sc2cc(C(=O)NCCCN3CCCC(C)C3)c3ccccc3n2)cc1 (stereo not given) | 71%
35 | O=C(C1c2ccccc2Oc2ccccc21)N1CCCCC1 | 103%
36 | CCc1ccc(OCC(=O)Nc2c(C(=O)c3ccccc3)oc3ccccc23)cc1 | 65%
37 | O=c1sc2ccccc2n1CCc1ccccc1 | 108%
38 | Cc1cccc(-c2nc3c4ccccc4nc(NCCc4ccccc4)n3n2)c1 | 3% (active)
39 | Cc1ccc(-n2ncc(C(=O)NCCCN3CCN(c4cccc(Cl)c4)CC3)c2-n2cccc2)cc1 | 59%
40 | O=C(NCc1ccccc1)c1ccc(NC(=O)c2nsc3ccccc23)cc1 | 55%
41 | COc1ccccc1-n1nc(-c2ccccc2)c2cnc3c(F)cc(F)cc3c21 | 119%
42 | COc1ccc(-c2cn3c(n2)sc2cc(C(=O)Nc4cc(OC)cc(OC)c4)ccc23)cc1 | 98%
43 | COc1ccc(-c2cn3nc(N4CCCC(C(=O)Nc5ccc(Cl)cc5C)C4)sc3n2)cc1 (stereo not given) | 77%
44 | CCCn1cnc2cc(NCc3ccc(OC)cc3OC)ccc21 | 63%
45 | CCOC(=O)c1ccc(NC(=O)c2cnc3c(-c4ccc(F)cc4)c(C)nn3c2C)cc1 | 120%
46 | CCCNC(=O)C1CCC(Cn2c(=O)c3sccc3n(CC(=O)NCc3cccc(OC)c3OC)c2=O)CC1 (stereo not given) | 133%
47 | O=C(NCc1ccco1)c1ccc(Cn2c(SCc3ccccc3F)nc3cccnc32)cc1 | 74%
48 | CCCn1c2ccccc2c2cnn(CC(=O)N(CCCOC(C)C)Cc3ccco3)c(=O)c21 | 76%

Row | SMILES | survival
49 | CNS(=O)(=O)c1ccccc1C(=O)N/N=C/c1ccc(OC)c(OC)c1 | 102%
50 | COc1ccccc1NC(=O)CSc1ncc2c(n1)-c1cc(Cl)ccc1N(C)S2(=O)=O | 73%
51 | CCc1ccccc1N1CC(c2nc3ccccc3n2CCCCOc2ccccc2)CC1=O (stereo not given) | 19% (active)
52 | COC(=O)c1c(NC(=O)c2cccs2)sc2c1C(C(=O)OC)CC2 (stereo not given) | 104%
53 | CCOC(=O)c1[nH]c2c(c1Cc1ccccc1C)C(=O)CC(c1ccccc1)C2 (stereo not given) | 95%
54 | CC(C)(C)c1ccc(Cn2c(Cc3ccccc3)nc3ccccc32)cc1 | -1% (active)
55 | CC(C)C(=O)Nc1ccccc1C(=O)OCc1cc(=O)n2nc(C3CC3)sc2n1 | 100%
56 | Cc1ccc(OCC(=O)Nc2ccccc2C(=O)OCc2cc(=O)n3c(C)csc3n2)cc1 | 72%
57 | CCCCOc1cccc(C(=O)Nc2sc3c(c2C(=O)OCC)CCCC3)c1 | 72%
58 | COc1ccc(Cl)cc1NC(=O)c1c(NCc2ccc(C)o2)sc2c1CCCCC2 | 80%
59 | CCc1cccc2c(-c3ccccc3)nc(SCC(=O)Nc3ccccc3)nc12 | 88%
60 | CC(C)NC(=O)CCSc1nc(-c2ccc3c(c2)OCO3)cc(C(F)(F)F)n1 | 77%
61 | COCCn1c(C)nnc1SCC1CCCO1 (stereo not given) | 127%
62 | O=C(Nc1ccc(C(=O)OCc2cc(=O)n3nc(C4CC4)sc3n2)cc1)c1ccccc1 | 70%
63 | Cc1ccc(C(=O)CSc2nc(-c3ccccc3)nc3c2CCCC3)c(C)c1 | 58%
64 | Cc1ccc2nc(Cl)c3cc(C(=O)N4CCCC(C)C4)sc3c2c1 (stereo not given) | -2% (active)
65 | Cc1ccc(-c2n[nH]c3c2C(c2cccc(O)c2)N(c2ccc(C(=O)O)cc2)C3=O)cc1 (stereo not given) | 98%
66 | O=C(O)c1ccc2c(c1)C(=O)NC2=O | 113%
67 | CCOC(=O)C(C)(C)Sc1nnc(COc2ccccc2)n1CC | 100%
68 | Cc1ccc(OCCCCn2cnc3ccccc32)cc1 | 29% (active)
69 | O=C(c1nc(-c2ccc(Cl)cc2)n2c1CCCCC2)N1CCN(c2ccc(F)cc2)CC1 | 70%
70 | COCCNC(=O)CCN1C(=O)c2cccnc2Oc2ccc(C)cc21 | 70%

From PubChem BioAssay AID463173 (ICCB-Longwood Screening Facility, Harvard Medical School, 2010)
